The list is not random: actives were taken first. Their share in the collection is about 1%.
TNFa cytotox = HUVEC cytotoxicity counter-screen, TNF alpha stimulated; HUVEC TNFalpha-stimulated, Hoechst cell count, imaging; hit rate 0.17% among 93,000; AID 848; cell count reduction, % at 2 µM;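 active means cell count reduction exceeding the screen mean by over 5 SD, scaled to untreated wells per plate, cut at about 78% in these data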;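 further: cells counted after 24 h of TNF alpha exposure following the 1 h pretreatment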
F-actin modifier = alters cytoskeleton assembly in HUVEC cells; HUVEC TNFa F-actin phalloidin imaging, high content; inhibition, % at 2 µM; AID 836; hit rate 0.18% among 91,000;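 active means inhibition above the batch mean plus 3 SD and confirmed as a hit by visual image inspection, cut at about 30% in these data, passing the limit was not always enough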
VCAM1 TNFa inh = reduces TNF alpha induced VCAM1 expression in HUVEC; HUVEC TNFa-induced VCAM-1 immunofluorescence, high-content imaging; hit rate 0.48% among 95,000; inhibition, % at 2 µM; AID 802;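 active means inhibition above the batch mean plus 3 SD, with images confirmed as a hit by eye, cut at about 37% in these data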;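 further: 0% = TNF-stimulated DMSO wells and 100% = unstimulated control wells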
E-sel TNF inh = blocks E-selectin expression induced by TNF alpha; HUVEC TNFa-induced E-selectin immunofluorescence, high content; hit rate 0.71% among 120,000; inhibition, % at 2 µM; AID 1246;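 active means inhibition above the batch mean plus 3 SD, and confirmed as a hit on visual image review, cut at about 43% in these data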;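 further: 0% = TNF-stimulated DMSO wells and 100% = unstimulated control wells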
* = called active by the depositor; ? = inconclusive; nt = not tested or not shown.

SMILES	TNFa cytotox	F-actin modifier	VCAM1 TNFa inh	E-sel TNF inh
COc1ccc(-n2nc(C(C)=O)c(=O)[nH]c2=O)cc1	nt	nt	nt	41
O=C(OCn1ncc(Cl)c(Cl)c1=O)c1cccc(C(F)(F)F)c1	-5	-14	24	71*
O=C(O)C1CCCN1S(=O)(=O)c1ccc(Br)s1 (stereo not given) (tested in a mixture with another compound)	-12	7	-10	90*
CS(=O)(=O)Nc1ccc(C(=O)N2CCN(c3ccccc3F)CC2)cc1	-13	-33	28	10
COc1nc(N)c(S(=O)(=O)c2ccc(C)cc2)cc1C#N	-2	-44	-2	17
O=C(CN1CCN(C(=O)c2ccco2)CC1)Nc1cccc([N+](=O)[O-])c1	nt	nt	nt	6
COc1ccc(CCNc2nnc(Sc3nnnn3-c3ccccc3)s2)cc1OC	36	9	87*	19
O=[N+]([O-])c1ccc(Sc2nc3ccccc3o2)c([N+](=O)[O-])c1	35	-20	73*	38
Cc1[nH]nc2c1C1(C(=O)N(Cc3ccc(Cl)cc3)c3ccccc31)C(C#N)=C(N)O2 (stereo not given)	nt	23	-30	100*
COc1cc(/C=C(/C#N)C(=O)NCCc2c[nH]c3ccccc23)ccc1OCc1ccccc1F	36	0	37*	-12
CS(=O)(=O)N1CCc2cc(-c3csc(NC(=O)Cc4cccs4)n3)ccc21	-34	48	-3	93*
c1ccc(-c2nnc(CSc3nncs3)o2)cc1	-7	13	93*	4
Cc1ccc(N/N=C/c2ccc(N3CCOCC3)cc2)cc1C	nt	26	67*	-6
Clc1ccc(-n2ncc3c(NCc4ccco4)ncnc32)cc1	nt	nt	nt	-22
N#CC(C#N)=C1C=CC=CN1/C(=C\c1ccco1)C(=O)c1ccc(-c2ccccc2)cc1	nt	nt	nt	93*
COc1cccc(CNC(=O)C2CCN(S(=O)(=O)N3CCCCC3)CC2)c1	-2	16	3	0
Cc1ccc(CSc2nc3ccccc3cc2C=O)cc1	56	-31	95*	-16
CCCCNC(=O)OC1CCS(=O)(=O)C1 (stereo not given)	-28	8	8	-26
O=C(CCc1c[nH]c2ccccc12)N1CCN(c2ccc(O)cc2)CC1	nt	nt	nt	-14
CCCCN(C(=O)NC(=O)Nc1cccc(C)c1C)S(C)(=O)=O	70	-73	90*	nt
CC(C)n1c(-c2ccccc2)nc(=S)c2c1CCCC2	nt	nt	nt	1
O=C1CC(N2CCN(Cc3ccc4c(c3)OCO4)CC2)C(=O)N1c1ccccc1 (stereo not given)	26	-3	61*	13
COc1ccccc1-c1cn(S(=O)(=O)c2ccc(C)cc2)nc1N	-19	-7	91*	-9
O=C(CC(c1ccccc1)c1ccccc1)NCC1CCCO1 (stereo not given)	10	5	41*	23
CCN(CC)S(=O)(=O)c1ccc(-c2nnc(SCC(=O)Nc3ccc(OC)c(OC)c3)o2)cc1	-1	-3	-16	4
SMILES	TNFa cytotox	F-actin modifier	VCAM1 TNFa inh	E-sel TNF inh
CCOC(=O)c1oc2ccccc2c1NC(=O)Cc1cccs1	75	-45	83*	nt
CCOc1ccc(N2CC(C(=O)NCCCN3CCOCC3)CC2=O)cc1 (stereo not given)	5	-6	14	50*
Cc1ccc(-c2noc(CSc3ccccc3)n2)cc1	-8	-1	16	-4
NC(=O)CSc1nnc(COc2ccccc2)n1C1CCCCC1	-32	6	7	0
COc1ccc(-n2c(C)c3c(OC)cccc(=O)c3c2C)cc1	-3	8	-6	56*
CCCCCCCCCCn1c2c(c(=N)c3c1CCC3)CCC2	14	-43	87*	nt
O=C(O)CCN1CCc2ccccc2C1c1cccs1 (stereo not given)	nt	nt	nt	-8
CC(=O)N[C@@H](Cc1c[nH]c2ccccc12)C(=O)OCC(=O)Nc1ccc(S(=O)(=O)N(C)C)cc1	nt	nt	nt	75*
Cc1occc1-c1nnc(SCC(=O)Nc2ccccc2)n1CCc1ccccc1	-4	4	-11	0
O=C(CSc1ccccn1)N/N=C/c1ccccc1[N+](=O)[O-]	nt	nt	nt	62*
CC(=O)NC(Cc1c[nH]c2ccccc12)C(=O)OCC(=O)Nc1ccc2c(c1)OCO2 (stereo not given)	-22	8	12	nt
Cc1cc(C)n(CC(=O)O)c(=O)c1[N+](=O)[O-]	nt	nt	nt	-5
COc1ccc(NC(=O)COC(=O)/C=C/c2cnc3ccccc3n2)cc1	nt	nt	nt	23
CCc1nnc(NC(=O)CSc2nnc(COc3ccccc3)n2Cc2ccccc2)s1	45	-22	-5	10
COCCOC(=O)c1c(NC(=O)CN2CCOCC2)sc(C(N)=O)c1C	-8	-14	0	72*
CCC(Sc1nc2c(c(=O)n1CC)SC(C)C2)C(=O)OC (stereo not given)	10	-16	-18	65*
CC(=O)c1c(C(C)=O)c(C)n(NC(=O)c2cccnc2)c1C	-27	-3	12	nt
COc1ccc2[nH]c(=O)c(CN(C)C(=O)c3ccncc3)cc2c1	-19	22	10	nt
O=C(NCc1ccncc1)Nc1ccccc1F	nt	nt	nt	7
CN1CCC(N(C)C(=S)NC(=O)C23CC4CC(CC(C4)C2)C3)CC1	nt	nt	nt	79*
COc1ccc(OC)c(N(CC(=O)Nc2ccccc2)S(C)(=O)=O)c1	16	42*	-22	nt
C/C(=N\O)c1ccc2c3ccccc3n(C)c2c1	29	-22	41*	nt
CCCOC(=O)CSC1=C(C#N)C(c2ccccc2OC)C(C#N)C(=O)N1 (stereo not given)	83*	-4	92*	nt
O=C(CSc1nnc(-c2cccs2)o1)Nc1cccc(S(=O)(=O)N2CCCCC2)c1	nt	nt	nt	-1
COCCN(C(=O)CCC(=O)Nc1ccccn1)C(C(=O)NC1CCCC1)c1ccc(OC)cc1 (stereo not given)	-3	29	3	100*
SMILES	TNFa cytotox	F-actin modifier	VCAM1 TNFa inh	E-sel TNF inh
Fc1ccc(C2=CC(c3ccco3)n3ncnc3N2)cc1 (stereo not given)	nt	nt	nt	4
CC(=O)c1cc(OC(=O)N2CCOCC2)ccc1OC(=O)N1CCOCC1	-41	nt	1	-32
N#CCc1nc2c3c4c(sc3ncn2n1)CCCC4	27	-26	60*	0
C=CCOc1c(Br)cc(CNn2nnnc2N)cc1OC	4	2	23	?
O=C(CCn1c(=O)oc2ccccc21)N1CCN(C(c2ccccc2)c2ccccc2)CC1	-7	10	-8	nt
CCOc1ccc(N2CC(C(=O)Nc3ccc(N4CCOCC4)cc3)CC2=O)cc1 (stereo not given)	-9	-22	-8	15
O=C(COC(=O)c1ccc([N+](=O)[O-])s1)Nc1ncc(C(F)(F)F)cc1Cl	nt	nt	nt	3
CCN(CC)c1ccc(-c2nn3c(-c4ccccc4OC)nnc3s2)cc1	72	-61	97*	23
COCCCNC(=S)NC1CC2CCCC(C1)N2Cc1ccco1 (stereo not given)	-7	68*	1	-12
O=C(NNC(=O)c1ccccc1-n1cccc1)c1ccc(Cl)c(Cl)c1	-34	13	9	4
CC(C)CCn1c(Sc2nc3ccccc3o2)nc2c1c(=O)[nH]c(=O)n2C	nt	nt	nt	12
Cc1[nH]ccc(=O)c1Oc1ncc(C(F)(F)F)cc1Cl	nt	nt	nt	-9
COc1ccc(Cl)c(NC(=O)Nc2c(C)n(-c3ccccc3)c(=O)n2C)c1	9	-5	94*	-32
Oc1ccc(Nc2nc3ccccc3nc2Nc2ccc(O)cc2)cc1	nt	?	94*	46
CCC(C)(C)n1nnnc1C(c1ccc(OC)c(OC)c1)N1CCN(c2ccccc2)CC1 (stereo not given)	-6	-1	2	83*
Cc1ccc(C(=O)NNC(=O)CSc2n[nH]c(-c3cccnc3)n2)cc1	nt	nt	nt	-2
COc1ccc(C2=Nn3c(nnc3-c3ccc(OC)cc3)SC2)cc1	34	8	40*	4
COc1ccc(/C=N/NC(=O)C(C)n2cnc3ccccc3c2=O)cc1OC (stereo not given)	nt	nt	nt	96*

Screens (PubChem)
